Screening results: PubChem BioAssay, National Center for Advancing Translational Sciences (NCATS)
ELG1 repair inh: ELG1-dependent DNA repair inhibition | 330,000 compounds, 2.3% hits | Potency, µM (top dose mostly 46.1 µM), without a hit: at the top dose activity change, negative = inhibition, most hits filed as inhibitors | HEK293T ELG1-luciferase reporter, luminescence, 16 h; DNA damage induced by 5-fluorouridine; further: on the % scale 0 is the no-effect control and ±100 the full control effect; nearly all actives have a fitted effect of over 55% in size
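In this reporter screen, reduction of luminescence relative to DMSO vehicle indicated activity. Compounds and 5-fluorouridine were added together to 2,000 cells per well, incubated for 16 hr at 37 °C, then developed with ONE-Glo.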
NPC1 promoter act: activators of NPC1 promoter | Huh7 NPC1 promoter luciferase reporter, 24 h | Potency, µM (highest dose often 9.22 µM), without a hit: at the top dose activation, most hits filed as activators | 320,000 compounds, 2.4% hits | AID 485313; further: % of control where 0% means no effect; nearly all actives have a fitted effect of over 60% in size
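Huh7 reporter cells (NPC1 promoter driving luciferase) are dosed with compound for 24 h at 37 °C, 5% CO2; luciferase detection reagent is then added and luminescence measured after 10 min at ambient temperature.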
SMN2 splice up: enhancers of SMN2 splice variant expression; 210,000 compounds, 2.8% hits; AID 1458; HEK293 SMN2-luciferase splicing reporter, luminescence, 30-36 h; Potency, µM (highest dose often 46.1 µM), for the others: top-dose activity change, positive = activation, actives largely listed as activators; further: % of control where 0% means no effect; nearly all actives have a fitted effect of over 55% in size
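HEK293 cells carry an SMN2 […]–luciferase reporter in which exon 7 inclusion puts luciferase in frame. Cells were plated 10-12 h before compound addition, then incubated 30-36 h at 37C. ONE-Glo luminescence was read; sodium butyrate at 4.5 mM final served as control.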
ELG1 genotox: inducers of genotoxicity in HEK293T ELG1-luciferase cells; HEK293T ELG1-luciferase reporter, luminescence, 16 h; Potency, µM (top dose mostly 46 µM), for the others: top-dose activity change, positive = activation, usual class: activators; 330,000 compounds, 1.3% hits; further: % of control where 0% means no effect; nearly all actives have a fitted effect of over 60% in size
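Step 1: seed 2,000 HEK293T ELG1-luciferase cells per well. Step 2: add compound or DMSO, incubate 16 hr at 37 °C. Step 3: ONE-Glo, 30 min at room temperature, read luminescence.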
FLuc counter: counter-screen for miR-21 project: firefly luciferase inhibitors or activators; P08659; purified FLuc, Km substrates, luminescence inhibition; Potency, µM (highest dose often 57.5 µM), without a hit: at the top dose activity change, negative = inhibition, usual class: inhibitors; 360,000 compounds, 6.9% hits;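 further: plate controls were vehicle for no effect and reference inhibitor for full effect; nearly all actives have a fitted effect of over 55% in size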
Target sequence (P08659 whole entry, looked up): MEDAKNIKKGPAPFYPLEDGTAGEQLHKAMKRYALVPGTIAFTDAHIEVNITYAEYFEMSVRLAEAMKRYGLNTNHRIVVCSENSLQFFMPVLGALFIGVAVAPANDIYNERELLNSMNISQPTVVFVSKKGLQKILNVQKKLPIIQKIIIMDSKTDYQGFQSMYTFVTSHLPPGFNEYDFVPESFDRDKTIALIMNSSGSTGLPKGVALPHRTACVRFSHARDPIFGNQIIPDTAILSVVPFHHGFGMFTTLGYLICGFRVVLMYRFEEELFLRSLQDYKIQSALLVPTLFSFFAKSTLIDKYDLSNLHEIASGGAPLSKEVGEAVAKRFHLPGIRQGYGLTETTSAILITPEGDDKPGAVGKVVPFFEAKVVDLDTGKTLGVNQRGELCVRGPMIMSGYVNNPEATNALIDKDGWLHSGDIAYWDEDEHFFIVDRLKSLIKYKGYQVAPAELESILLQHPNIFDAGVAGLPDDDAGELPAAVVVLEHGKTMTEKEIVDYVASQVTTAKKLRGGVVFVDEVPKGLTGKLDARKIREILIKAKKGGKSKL
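Biochemical qHTS of compounds, final roughly 60 µM downward over six points, against 10 nM purified firefly luciferase using Km concentrations of substrates (10 uM D-luciferin, 10 uM ATP) in Tris acetate pH 7.5 buffer; luminescence output.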
Rab9 promoter act: activators of Rab9 promoter; Huh7 Rab9 promoter-luciferase reporter, luminescence, 24 h; Potency, µM (titrated, usually from 9.22 µM), inactives show at the highest dose activation, negative = inhibition, actives largely listed as activators; 320,000 compounds, 2.8% hits; AID 485297; further: % of control where 0% means no effect; nearly all actives have a fitted effect of over 60% in size
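Luminescence read-out: Huh7 cells stably expressing Rab9-luciferase, treated 24 h with compound at 37 °C, then lysed with luciferase reagent for 10 min at ambient before reading.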
An asterisk follows results filed as active; ? = inconclusive; . = no result given; [ ] = another dose, or the depositor's remark. The list is not random: actives were taken first. Their share in the collection is about 9.2%. The call rests on the fitted dose curve; in most records, active means well fitted curve in the direction sought with a large enough effect; inconclusive means small, poorly fitted or top-dose-only effect, or another doubt; inactive means no such curve, though single readings can be large; an effect the other way counts as inactive or inconclusive. Potency means the concentration at half of the fitted maximal effect.

SMILES	ELG1 repair inh	NPC1 promoter act	SMN2 splice up	ELG1 genotox	FLuc counter	Rab9 promoter act
Cc1ccc(NC(=O)COC(=O)CCc2c(C)nc3ncnn3c2C)cc1C	9.5%	.	.	6.1%	.	.
O=c1[nH][nH]cc1C=Nc1cc(Cl)ccc1O	-13.8%	-11.7%	40.8%	0.0%	-1.7%	-7.4%
COc1ccc(Nc2c(-c3ccsc3)nc3nc(C)cc(C)n23)cc1	.	.	-6.5%	.	-4.7%	.
CCOc1ccc(-n2c(SCc3nc(-c4ccc(OC)cc4)no3)nnc2-c2ccncc2)cc1	.	.	-5.5%	.	2.3%	.
N#Cc1ccc(NC(=O)C2=COCCO2)cc1	?	21.7%	.	18.0%	?	27.3%
CCc1nc(Nc2ccc(O)cc2)c2oc3ccccc3c2n1	16.4µM*	13.5%	.	-8.5%	19µM*	9.2%
Cc1cc(N/N=C/c2ccccc2O)nc(-c2ccccc2O)n1	?	-0.6%	-16.7%	-1.4%	8.49µM*	-2.9%
Cc1ccc2nc(-c3sc4nc(C)ccc4c3N)[nH]c2c1	?	3.16µM*	2.24µM*	?	1.2µM*	3.16µM*
COc1ccc(OC)c(Nc2ncnc3sc(-c4ccccc4)cc23)c1	-25.8%	1.9%	11.3%	-0.6%	?	-6.1%
CCC(=O)Nc1cccc(-c2nc3ccc(C)cc3o2)c1	?	2.82µM*	.	?	2.39µM*	4.47µM*
O=C(Nc1cccc(-c2csc(Nc3ccc(Cl)cc3)n2)c1)c1cccc(C(F)(F)F)c1	9.2µM*	-7.7%	.	-16.2%	-12.3%	-9.6%
Cc1ccc(C(=O)N2c3ccccc3CC2C)o1 (stereo not given)	?	2µM*	15.8µM*	?	7.57µM*	1µM*
CCc1cc(C(=O)N(C)CC(=O)N(CC(C)C)c2c(N)n(CC(C)C)c(=O)[nH]c2=O)sc1C	-0.2%	-0.3%	.	0.0%	0.9%	14.3%
COc1ccccc1N(C)S(=O)(=O)c1ccc(C(=O)Nc2ncc(C)s2)cc1	?	-1.9%	.	-9.9%	.	-1.2%
CN(C)S(=O)(=O)N1CCN(CC(O)COc2ccc(-c3ccccc3)cc2)CC1 (stereo not given)	20.6µM*	-3.2%	.	-8.8%	-8.4%	-0.2%
O=S(=O)(Nc1nc(SCc2ccc(Cl)cc2)n[nH]1)c1ccccc1	-1.5%	-6.3%	.	-4.4%	3.8%	2.2%
CCC(=O)c1ccc(OCC(=O)OCC(=O)NCCC2=CCCCC2)cc1	14.3%	1.5%	.	1.5%	0.0%	-1.8%
N#C/C(=C(/O)C(Cl)c1ccccc1)c1nc2ccccc2s1 (stereo not given)	?	23.9%	-8.2%	?	?	?
COc1ccc(-c2nc3ccc(C)cc3c(=O)o2)cc1OC	0.2%	2.1%	.	-2.1%	3.38µM*	0.1%
CCCOc1ccc(C2=NNC(c3cccs3)=Nc3ccc(OC)cc32)cc1	16.4µM*	-0.2%	-1.1%	-1.8%	?	-1.2%
CS(=O)(=O)Nc1cccc(C2=NN(C(=O)c3cccc([N+](=O)[O-])c3)C(c3cccs3)C2)c1 (stereo not given)	13µM*	0.3%	.	-3.4%	1.5%	-1.3%
CN(C)C(/C=C/Nc1cccc([N+](=O)[O-])c1)=C(C#N)C#N	-7.1%	2.4%	5.1%	2.2%	-1.6%	11.7%
O=C(CN1CCN(S(=O)(=O)c2ccccc2F)CC1)Nc1ccccc1C(=O)c1ccccc1	11.6µM*	-4.8%	-9.5%	-9.2%	-0.6%	-4.0%
Cc1cc(NC(=O)c2ccccc2F)ncc1NC(=O)c1cccs1	?	16.4%	?	13.3%	?	28.6%
c1ccc(-n2nnc(-c3cccnc3)n2)cc1	?	3.98µM*	.	?	13.5µM*	2.82µM*
SMILES	ELG1 repair inh	NPC1 promoter act	SMN2 splice up	ELG1 genotox	FLuc counter	Rab9 promoter act
CC(=O)c1ccc(NC(=O)COC(=O)Cn2cnc3ccccc32)cc1	?	.	.	2.8%	.	.
COc1cc(NC(=O)C/C(C)=N/NC(=O)C(=O)NCCO)c(OC)cc1Cl	-0.4%	3.5%	.	-1.0%	0.1%	-1.2%
CC1Sc2ccc(S(=O)(=O)CCC(=O)N3CCN(c4cccc(Cl)c4)CC3)cc2NC1=O (stereo not given)	13µM*	-2.7%	.	-18.0%	1.8%	-13.1%
N=C1C(c2nc3ccccc3[nH]2)=C(O)CN1C1CCCCC1	?	3.16µM*	.	?	?	2µM*
COc1ccc(-c2nc3ccccn3c2CN2CCN(c3ccccc3F)CC2)cc1	?	0.8%	5.2%	-5.0%	16.9µM*	2.3%
c1cnc(SCCOc2ccc3c(c2)CCC3)nc1	?	2.82µM*	12.6µM*	4.61µM*	1.69µM*	1.58µM*
O=C(Nc1ccn(Cc2ccccc2)n1)c1ccc(F)cc1	?	2µM*	4.0%	?	6.75µM*	2.82µM*
Oc1cccc(/C=N/N2CCCCC2)c1O	?	-2.9%	.	?	9.53µM*	-16.4%
O=C(CSc1nc2ncccc2o1)Nc1cccc(C(F)(F)F)c1	.	.	.	.	4.4%	.
CN(C)C(=O)N1CCC(C(=O)N2CCCC(C(=O)c3ccc(C(C)(C)C)cc3)C2)CC1 (stereo not given)	14.6µM*	-0.3%	.	-7.3%	-17.8%	2.0%
COc1ccc(-c2cc3nnc(-c4ccccc4)nc3s2)cc1	?	22.0%	0.708µM*	?	0.169µM*	?
COC(=O)c1cc2sccc2n1Cc1ccc(F)cc1Cl	.	.	0.5%	.	-13.0%	.
O=C(CCCN1C(=O)c2cccc3cccc(c23)C1=O)NC1CCS(=O)(=O)C1 (stereo not given)	1.1%	0.9%	.	-9.3%	4.78µM*	2.7%
COc1cc2c(cc1NC(=O)CSc1ccccn1)oc1ccccc12	9.6%	?	4.5%	14.5%	?	?
Cc1ccc(S(=O)(=O)N(C)C)cc1NC(=S)N1CCN(Cc2ccc3c(c2)OCO3)CC1	8.2µM*	-20.6%	-70.5%	-9.4%	-0.9%	-13.5%
Oc1ccc(/C=N/N2CCCCC2)c(O)c1	?	?	.	?	19µM*	-4.6%[1.84 µM]
Cc1ccc(/C=c2\sc3n(c2=O)CN(c2ccc(Br)cc2)CN=3)o1	5.0%	8.9%	-31.0%	-1.4%	?	0.2%
O=C(N/N=C/c1cc([N+](=O)[O-])ccc1Cl)c1ccc2nc[nH]c2c1	-25.9%	-7.6%	-18.8%	-0.5%	0.5%	-5.9%
COc1ccc2oc(=O)c(C(C)=O)cc2c1	-7.0%	-3.7%	-18.5%	-1.0%	6.0%	0.6%
O=C(NCCc1cccs1)C1CC(c2ccccc2[N+](=O)[O-])=NO1 (stereo not given)	?	?	24.0%	15.0%	15.1µM*	?
COc1ccc2[nH]c(=O)c(CN(CC3CCCO3)C(=S)Nc3ccccc3)cc2c1 (stereo not given)	-2.4%	-4.3%	.	-0.2%	-0.1%	-7.3%
O=[N+]([O-])c1ccc(/C=C/c2ccc3ccccc3n2)cc1	?	?	2.24µM*	-8.5%	0.601µM*	0.562µM*
